# Lassa entry inh – inhibitors of Lassa virus binding or cell entry; Lassa virus pseudotype entry inhibition, cell reporter; Potency, µM (titrated, usually from 37.9 µM), for the others: at the highest dose activity change, negative = inhibition, usual class: inhibitors; hit rate 1.2% among 300,000; calls by dose curve; tested in HEK293 cells; note: potency is the fitted concentration of half-maximal effect; nearly all actives have a fitted effect of over 50% in size
# Pf growth 48h – P. falciparum growth inhibition at 48 hours (one generation). P. falciparum luciferase growth in erythrocytes, 48 h. AID 504832. Potency, µM (series often up to 28.7 µM), without a hit: at the highest dose activity change, negative = inhibition, most hits filed as inhibitors. hit rate 5.9% among 310,000; note: potency is the fitted concentration of half-maximal effect
#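 Firefly luciferase activity from engineered P. falciparum reports growth; inhibitors lower the luminescent signal. Cultures contained 2% hematocrit erythrocytes at 0.1% final parasitemia.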
# HCMV antiviral – blocks human cytomegalovirus replication; HFF cells, HCMV-luciferase reporter, 72 h; active compounds read low; activity change, negative = inhibition, % at 57.5 µM; hit rate 4.5% among 410,000; AID 1259415; in the data active = activity change below about -60%; inconclusive = no clear call, values can overlap the other calls; inactive = above about -39%
#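 Two-dose cell screen: HFF monolayers treated with compounds and infected with luciferase-expressing HCMV at 1 PFU/cell, 72 h at 37C, then lysed for luciferase measurement.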
# Pf growth 96h – inhibits malaria parasite growth, 96 h; P. falciparum luciferase reporter growth, 96 h; Potency, µM (highest dose often 28.7 µM), for inactives: at the top dose activity change, negative = inhibition, usual class: inhibitors; hit rate 6.9% among 320,000; AID 504834; note: potency is the fitted concentration of half-maximal effect
#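 Delayed-death screen, second-generation endpoint: infected erythrocytes, 2% hematocrit, 0.05% parasitemia final; 96 hours at 37 C, 5% CO2; luciferase detection reagent; luminescence decrease equals reduced growth.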
# HCV inhibitor – HCV inhibition; hit rate 3.4% among 340,000; Huh7.5.1 HCVcc-Cre infection, luciferase reporter, 44 h; Potency, µM (series often up to 41.8 µM), for inactives: top-dose activity change, negative = inhibition, usual class: inhibitors; note: potency is the fitted concentration of half-maximal effect
#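 1,000 cells/well; 4 h culture; + compound; + HCVcc-Cre (~0.5 moi); 44 h; luciferase substrate, RT 15 min; read 15 sec.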
# MARV entry inh – Marburg virus entry inhibition; Marburg virus pseudotyped entry inhibition, cell reporter; Potency, µM (top dose mostly 37.8 µM), for the others: at the top dose activity change, negative = inhibition, hits mostly inhibitors; hit rate 1.8% among 300,000; calls by dose curve; tested in HEK293 cells; note: potency is the fitted concentration of half-maximal effect
# An asterisk follows results filed as active; ? = inconclusive; . = not tested or not shown; [ ] = remark or other dose. Compounds with a hit are over-represented: about 14% of the library has one in this group of screens. Unless noted, calls come from the whole dose curve; as a rule, active = well fitted inhibition curve with a large enough effect; inconclusive = small, poorly fitted or top-dose-only effect, or another doubt; inactive = no such curve, though single readings can be large or run the other way. % is set by controls: 0 for no effect and ±100 for the full control effect.
SMILES,Lassa entry inh,Pf growth 48h,HCMV antiviral,Pf growth 96h,HCV inhibitor,MARV entry inh
Fc1cccc(Cc2noc(CN3CCCCC3c3ccccn3)n2)c1 (stereo not given),.,-24%,-3,8.3µM*,11%,-20%[46.1 µM]
O=C(CN1CCN(C(C(=O)Nc2ccc(F)cc2)c2ccccc2)CC1)NC1CC1 (stereo not given),-20%,?,0,15µM*,30%,-1%
COc1cc(F)cc(-c2ccc3c(c2)c(C#Cc2ccsc2)c(-c2cc(OC)cc(OC)c2)n3C)c1,.,.,-1,.,-6%,.
Cc1ccc2nc(NC3=NCN(Cc4ccccc4)CN3)nc(C)c2c1,.,?,.,23%,.,.
CC(C(=O)O)N1C(=O)/C(=C/C=C/c2ccco2)SC1=S (stereo not given),-12%,5%,7,102%,9%,?
C/C(=N\N=C1/NC(=O)C(C)S1)c1ccc([N+](=O)[O-])cc1 (stereo not given),0%,4%,-24,-30%,17%,?
CC(=O)c1c(C)oc2ccc(N(C(=O)Oc3ccccc3)S(=O)(=O)c3ccccc3)cc12,?,.,35,.,.,.
COc1ccc([N+](=O)[O-])cc1NC(=S)NC(NC(=O)C(c1ccccc1)c1ccccc1)C(Cl)(Cl)Cl (stereo not given),?,20%,-106*,?,?,?
Nc1c(C(=O)Nc2ccc(OC(F)(F)F)cc2)sc2nc(-c3ccncc3)ccc12,?,.,?,.,.,-9%[46.1 µM]
Cn1c(=O)c2c(nc(N3CCOCC3)n2Cc2ccccc2F)n(C)c1=O,-1%[46.1 µM],.,-104*,.,.,-3%[46.1 µM]
CC(C)(C)N1C(=O)[C@H]2[C@@H](c3ccc(Br)cc3)N3C(=O)N(c4ccccc4)C(=O)[C@@]3(Cc3ccccc3)[C@H]2C1=O,.,?,-33,?,-2%,.
NC(=O)c1ccccc1N/C=C/C(=O)c1cccs1,?,128%,122,40%,7%,?
COc1cccc(N2C(=O)NC(=O)/C(=C/c3ccc4c5c(cccc35)CC4)C2=O)c1,.,11%,-101*,-18%,8%,.
Cc1cc(NC(=O)c2cnn3c(C(F)(F)F)cc(-c4ccccc4)nc23)no1,-14%,?,-37,0%,7.1µM*,?
CCN1CCN(Cc2ccc(NC(=O)c3cc(NC(=O)c4ccno4)cc(OC)c3)cc2C(F)(F)F)CC1,.,?,-34,0.83µM*,?,.
CC[C@@]12C(=O)N(c3cccc(Br)c3)C(=O)N1[C@H](c1ccc(Cl)cc1)[C@@H]1C(=O)N(C3CCCCC3)C(=O)[C@@H]12,.,?,-19,8.3µM*,-6%[8.37 µM],.
CSc1ccccc1NC(=O)Nc1cccc(Cl)c1,6%,-17%,-16,.,?,11%
CCCc1cc(-c2n[nH]c(C)c2-c2ccc(C(=O)OCC)o2)c(O)cc1O,-23%,?,-22,13%,?,-3%
Cc1ccc(NC(=O)C2CCN(c3nn4c(=O)cc(C)nc4s3)CC2)cc1,3%[46.1 µM],.,-7,.,.,5%[46.1 µM]
Cc1ccc(CN(C)C(=O)CN2C(=O)NC(c3ccccc3)(c3ccccc3)C2=O)c(C)c1,.,13µM*,-38,?,?,.
COc1cccc(NS(=O)(=O)c2c(C)n(C)c(=O)n(C)c2=O)c1,.,42%,-70*,4%,14%,.
COc1ccc(Cl)cc1S(=O)(=O)NC(C)C(=O)NCCCn1ccnc1 (stereo not given),?,3%,18,13µM*,12%,14%
Cn1c(NC(=O)C[n+]2cc(-c3ccccc3)n3c2CCC3)cc(=O)n(C)c1=O,3%,2.6µM*,12,0.83µM*,3%,1%
O=C1[C@@H]2Cc3c([nH]c4ccccc34)[C@@H](c3ccccc3)N2C(=O)[C@@H]2Cc3c([nH]c4ccccc34)[C@@H](c3ccccc3)N12,?,?,.,2.6µM*,-8%[8.37 µM],?
CCCN(CCC)Cc1cc(=O)oc2ccc3ccccc3c12,.,.,-13,.,.,.
SMILES,Lassa entry inh,Pf growth 48h,HCMV antiviral,Pf growth 96h,HCV inhibitor,MARV entry inh
C[C@@H]1CCCCO[C@@H](CN(C)C(=O)c2ccncc2)[C@@H](C)CN([C@H](C)CO)C(=O)c2cc(NC(=O)Cc3ccccc3)ccc2O1,.,.,-11,.,.,.
Cc1ccc(S(=O)(=O)Nc2c(C)nn(C)c2C)cc1C,-2%[46.1 µM],-13%,-37,-2%,0.56µM*,-24%
CCC(C)(C)C1CCC(=NNc2nc3ccccc3[nH]2)CC1 (stereo not given),8.2µM*,10µM*,?,10µM*,?,?
COc1ccc(OC)c(S(=O)(=O)N2CCN(C(=O)c3cc(C4CC4)nn3-c3ccccc3)CC2)c1,.,?,8,9.3µM*,?,.
CS(=O)(=O)c1ccc([C@@H](O)[C@@H](CO)NC(=O)C(Cl)Cl)cc1,.,?,58,4.7µM*,5%,.
O=C(Nc1ccnn1C1CCN(Cc2ccc(O)c(Cl)c2)CC1)C1CCCC1,-7%,2.1µM*,16,?,-2%,2%
CCCCCc1cc(=O)oc2c(C(CCN3CCCC(C)C3)c3ccc4c(c3)OCO4)c(OC)cc(OC)c12 (stereo not given),.,7.4µM*,?,4.1µM*,?,.
Cc1ccc(C(=O)Nc2cccnc2)cc1S(=O)(=O)N1CCCCCC1,-3%,?,-9,?,.,-15%
CC1(C)CC(=O)C(C=Nc2ccc3cn[nH]c3c2)=C(O)C1,13%,0%,46,-8%,5%,1%
CC(=O)Nc1ccc(-c2ccnc3c2CC(C)(C(=O)NCc2cccc(Cl)c2)O3)cc1 (stereo not given),.,.,-35,.,.,.
Cc1cn([C@H]2C[C@H](O)[C@@H](CNCC3=Cc4cc(O)ccc4OC3)O2)c(=O)[nH]c1=O,.,.,25,.,.,.
O=C1N/C(=N/N=C/c2ccc(O)cc2)SC1Cc1ccccc1 (stereo not given),1.5µM*,?,0,?,23%,0%
O=C(/C=C/c1ccc(Br)o1)NC(c1ccccc1)c1ccccc1,?,12µM*,-25,?,-14%,0%
Cc1ccc(S(=O)(=O)NCCOC(=O)Nc2sc(=S)n(C)c2C)cc1,-2%,.,-32,6%,?,2%
CC(=O)c1ccc(S(=O)(=O)N2CCN(c3nc(-c4cccnc4)nc4ccccc34)CC2)cc1,.,8.3µM*,29,?,?,.
COc1ccc(C(C(=O)NC(C)(C)C)N(Cc2ccccc2)C(=O)CCC(=O)Nc2cc(C)on2)cc1 (stereo not given),.,?,-64*,2%,-14%,.
CCOC(=O)N1CCN(C(=O)c2cc(COc3ccc(F)cc3F)on2)CC1,2%,5%,17,?,-9%,?
CN(C)CCNC(=O)C(=O)NCC1OCCN1S(=O)(=O)c1cc(F)ccc1F (stereo not given),-1%,3%,-61*,?,19%,12%
CCOC(=O)C1=C(C)N=c2sc(=Cc3ccc(OCC(=O)O)cc3)c(=O)n2C1c1ccc(SC)cc1 (stereo not given),.,.,-2,.,.,.
CC1(C(=O)NS(=O)(=O)c2cccc(Cl)c2)CCN1C(=O)Cc1ccsc1 (stereo not given),.,.,3,.,.,.
COCc1cc(CN2CCN(C)CC2)c(O)c2ncccc12,?,.,?,8.3µM*,?,?
COC(=O)/C(=C\c1ccc2c(c1)c1ccccc1n2C)NC(=O)c1ccccc1,3%,?,?,1.2µM*,-29%,?

# Screening results deposited in PubChem by National Center for Advancing Translational Sciences (NCATS).
